The results in this text go back to PubChem BioAssay AID624256 (NMMLSC, 2012).

The whole screen tested about 360,000 compounds, of which about 3,700 (1%) were called active. Not shown: some 2% with an inconclusive outcome.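 The calls were made as follows: active = normalized GFP-positive differentiation at or above the plate's own cutoff, the solvent-only control mean plus 3 SD; inconclusive = no clear call, values can overlap the other calls; inactive = the rest.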 This excerpt belongs to a sample that is enriched for actives.

The test in a line: induction of myeloid progenitor differentiation, primary screen, cell-based, flow cytometry, MLPCN library (AID 624256).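 As to GFP+ MAC1+ double positive: cells exposed to compound for four days before flow analysis.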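 As to normalized GFP-positive differentiation: cells exposed to compound for four days before flow analysis; 0% = DMSO wells and 100% = fulvestrant positive control at 5 µM.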 The following applies: ER-HoxA9 myeloid progenitors, lysozyme-GFP differentiation, at 10 µM; GFP+ MAC1+ double positive: measured here: differentiation confirmed by MAC1 staining, stronger effect = higher value; normalized GFP-positive differentiation: stronger effect = higher value. In general terms: In flow cytometry, cells or beads pass a laser one at a time.
As to `COC(=O)C(C)NC(=O)COc1ccc2ccccc2c1` (stereo not drawn), the GFP+ MAC1+ double positive came to 1.3% and the outcome was inactive.

Turning to `Nc1ccccc1SC(C[N+](=O)[O-])c1ccccc1` (stereo not drawn), the GFP+ MAC1+ double positive came out at 1.1% and the call was inactive.

For the molecule `OC(c1ccc(Cl)c(F)c1)c1ncc(-c2ccccc2Cl)[nH]1` (stereo not drawn), the GFP+ MAC1+ double positive turned out to be 1.3% and the molecule was called inactive.

Take `COc1ccc(NCCc2ccccn2)cc1`: the GFP+ MAC1+ double positive was 0.7% and the outcome was inactive.

For `COC(=O)[C@@]12C[C@@H](CC(=O)N3CCCCC3)C(=O)N(Cc3ccc4c(c3)OCO4)C1=CCC(C)(C)C2`, the GFP+ MAC1+ double positive came out at 1.1% and the molecule was classed as inactive.

On to `CN1C=CC=C/C1=C1\SC(=S)N(Cc2ccccc2)C1=O`, for which the GFP+ MAC1+ double positive worked out at 0.2% and the molecule was classed as inactive.

In the case of `COc1ccc(N(Cc2cc3ccc(C)cc3[nH]c2=O)S(=O)(=O)c2ccccc2)cc1`, the GFP+ MAC1+ double positive stood at 9.4% and the normalized GFP-positive differentiation was 37.5% (active).

For `O=C(O)Cc1ccc(-c2ccccc2)cc1`, the GFP+ MAC1+ double positive came to 2.6% and the normalized GFP-positive differentiation is 92.4% (active).

`NCCCCC(C(=O)O)N(C(=O)OCc1ccccc1)C(=O)OCc1ccccc1` (stereo not drawn): the GFP+ MAC1+ double positive stood at 0.9% and the call was inactive.

Turning to `O=C(NCc1ccccc1)C(c1ccc(F)cc1)N1CCN(C(=O)C2CCCO2)CC1` (stereo not drawn), the GFP+ MAC1+ double positive is 0.2% and the outcome was inactive.

In the case of `Cn1cnc(S(=O)(=O)N2C[C@@H](O)COC[C@@H]3O[C@H](CC(=O)NC4CCC4)CC[C@H]32)c1`, the GFP+ MAC1+ double positive turned out to be 3.2% and the molecule was classed as inactive.

Regarding `O=C(CN1CCN(c2ccc(Cl)cc2)CC1)c1ccccc1`, the GFP+ MAC1+ double positive was 0.3% and the call was inactive.

`CC(C)NC(=O)N1Cc2cc(C(=O)NCC(F)(F)F)nc(-c3cccc(-c4cc5ccccc5o4)c3)c2[C@@H]1CCO`: the GFP+ MAC1+ double positive came out at 1.5% and the outcome was inactive.

Take `Cc1ccc(Cc2c(-c3ccc(Cl)cc3)nc3c4ccccc4ccn23)cc1`: the GFP+ MAC1+ double positive stood at 0.4% and the result was inactive.

`COc1ccc(N2c3ccccc3CN(Cc3ccccc3)[C@@H](C)[C@H]2Cc2ccc(-c3ccccc3)cc2)cc1`: the GFP+ MAC1+ double positive was found to be 3% and the result was inactive.

Take `CC(=O)Nc1cc(-c2cccc(CO)c2)cn2c(-c3cccc(C(F)(F)F)c3)cnc12`: the GFP+ MAC1+ double positive was 0.8% and the call was inactive.

As to `Cc1cccc(-c2cnc(C(O)c3ccc4ccccc4c3)[nH]2)c1` (stereo not drawn), the GFP+ MAC1+ double positive was 0.2% and the result was inactive.

In the case of `CC(C)C1C(=O)N(Cc2cn(CCC3OCCO3)nn2)CCS(=O)(=O)N1Cc1ccc(-c2ccccc2C(F)(F)F)cc1` (stereo not drawn), the GFP+ MAC1+ double positive was 1.5% and the molecule was classed as inactive.

With `Cc1cc(=O)oc(C)c1C(=O)Nc1cnc2ccccc2c1`, the GFP+ MAC1+ double positive is 1% and the normalized GFP-positive differentiation was 6.77% (active).

As for `COc1ccccc1CNC(=O)c1cc(=O)c2ccccc2o1`, the GFP+ MAC1+ double positive came out at 1% and the call was inactive.

`Cc1cc(O)ccc1-c1cc(C(=O)NCc2cc(C(F)(F)F)cc(C(F)(F)F)c2)[nH]n1`: the GFP+ MAC1+ double positive amounted to 0.4% and the molecule was classed as inactive.

Regarding `Nc1ccc(C(=O)N2CCN(S(=O)(=O)c3ccc(Cl)cc3)CC2)cc1[N+](=O)[O-]`, the GFP+ MAC1+ double positive was 0.1% and the molecule was called inactive.

In the case of `O=C(C[C@H]1CC[C@@H](NC(=O)c2ccncc2)[C@@H](CO)O1)NCC1CC1`, the GFP+ MAC1+ double positive was determined as 0.9% and the call was inactive.

Turning to `CCCNC(=O)C[C@@H]1CC[C@@H]2[C@H](COC[C@H](O)CN2C(=O)c2cc(Cl)cc(Cl)c2)O1`, the GFP+ MAC1+ double positive was determined as 0.9% and the result was inactive.

`Cc1cc(C)cc(OCC(=O)NNC(=O)c2cc3ccccc3oc2=O)c1`: the GFP+ MAC1+ double positive was determined as 0.7% and the molecule was called inactive.

In the case of `COC(=O)c1ccc(-c2noc(CN(Cc3ccccn3)CC3CCCO3)n2)cc1` (stereo not drawn), the GFP+ MAC1+ double positive was found to be 0.3% and the molecule was called inactive.

In the case of `CCC(C(=O)NCc1ccccc1)n1c(Cc2cc(F)cc(F)c2)nc2ccccc21` (stereo not drawn), the GFP+ MAC1+ double positive worked out at 2% and the call was inactive.

In the case of `Cc1c(C(=O)OCC(=O)N(CCC#N)c2ccccc2)oc2c1ccc1ccccc12`, the GFP+ MAC1+ double positive turned out to be 5% and the normalized GFP-positive differentiation is 26.9% (active).

In the case of `C#Cc1ccc(NC(=O)C2(C)CCN2C(=O)Cc2ccc(-c3ccccc3)cc2)cc1` (stereo not drawn), the GFP+ MAC1+ double positive was 0.8% and the result was inactive.

As for `N#C/C(=C\C1=C(N2CCOCC2)C(=C\c2ccccc2)/CC1)C(=O)Nc1ccccc1F`, the GFP+ MAC1+ double positive turned out to be 11.3% and the normalized GFP-positive differentiation was 127% (active).

In the case of `CN1OC[C@@H]2CN(C(=O)c3cccnc3)[C@H](c3ccc(N4CCCCC4)cc3)C[C@@H]21`, the GFP+ MAC1+ double positive amounted to 1.2% and the outcome was inactive.

Take `CCCCCn1nnnc1-c1nc2cc3ccccc3cc2[nH]c1=O`: the GFP+ MAC1+ double positive is 1.8% and the call was inactive.

Regarding `COc1ccc(S(=O)(=O)N[C@@H]2C=C[C@@H](CC(=O)N3CCc4ccccc4C3)O[C@@H]2CO)cc1`, the GFP+ MAC1+ double positive came out at 1.9% and the result was inactive.

In the case of `CC1(C(=O)NS(=O)(=O)c2ccc(C#N)cc2)CCN1C(=O)CC1CCCC1` (stereo not drawn), the GFP+ MAC1+ double positive is 0.6% and the outcome was inactive.

Take `Cc1ccc2nc(NC(=O)C3CSC4(C)CCC(=O)N34)sc2c1` (stereo not drawn): the GFP+ MAC1+ double positive worked out at 1.7% and the molecule was called inactive.

On to `Cn1c(C(=O)NCCCN2CCN(c3cccc(Cl)c3)CC2)cc2c(=O)n(C)c3ccccc3c21`, for which the GFP+ MAC1+ double positive was 11.3% and the normalized GFP-positive differentiation was 36.1% (active).

With `COc1ccccc1CN1CCCC(N2CCN(c3ccc(F)cc3)CC2)C1` (stereo not drawn), the GFP+ MAC1+ double positive is 0.5% and the outcome was inactive.

With `Cc1nccn1-c1ccc(NC(=O)[C@H]2O[C@@H](n3ccc(=O)[nH]c3=O)[C@H](O)[C@@H]2O)cc1`, the GFP+ MAC1+ double positive came out at 1.7% and the result was inactive.

Turning to `C=CCNc1nc(N)c([N+](=O)[O-])c(NC2CCCCC2)n1`, the GFP+ MAC1+ double positive was determined as 1% and the molecule was called inactive.

As to `Cc1cc(=O)oc2ccc(OCC(=O)O)cc12`, the GFP+ MAC1+ double positive amounted to 2.2% and the molecule was called inactive.

Turning to `COc1ccc(CCN=C2SCC(=O)N2Cc2ccccc2)cc1OC`, the GFP+ MAC1+ double positive stood at 0.1% and the call was inactive.

Regarding `Cc1ccc2c(c1)c1ncn(Cc3ccc(F)cc3)c(=O)c1n2C`, the GFP+ MAC1+ double positive was found to be 2.8% and the normalized GFP-positive differentiation was 18% (active).

For the molecule `CC(=O)Nc1cccc(OCC(=O)/C=C2\N(C)c3ccccc3C2(C)C)c1`, the GFP+ MAC1+ double positive turned out to be 0.5% and the normalized GFP-positive differentiation is 24.3% (active).

Take `CN(C)c1nccc(NCc2ccccc2)c1C#N`: the GFP+ MAC1+ double positive was found to be 0.2% and the call was inactive.
